# Reference: PubChem BioAssay
# A number with no mark means an inactive call.
# Assay: basal S. cerevisiae growth modulation, no modifier, primary screen, OD600, strain BY4716, 24 h, basal condition (AID 1173)
# Details: OD600, 24 h, higher = more signal, called active from +8 up or from −8 down
row,SMILES,z-score
1,CCCCN1CC=CC23O[C@@H]4C=CCCOC(=O)C4[C@H]2C(=O)N(CCCCCO)[C@@H]3C1=O (some centres undefined),-0.1
2,COc1ccc(CCNC(=O)[C@@]2(C)c3ccccc3C(=O)N(c3ccc(C)cn3)[C@H]2c2ccc(CO)cc2)cc1,-0.673
3,COC(=O)[C@@]1(Cc2ccc(OC)cc2)[C@H]2c3cc(C(=O)N4CCCC4)n(Cc4nc5ccccc5[nH]4)c3C[C@H]2CN1C(=O)c1ccccc1,1.36
4,[N-]=[N+]=NCc1ccccc1[C@@H]1OC(c2ccc(OCCCO)cc2)=N[C@]1(CCS(=O)(=O)c1ccccc1)C(=O)N1CCOCC1,-0.26
5,CCOC(=O)C1=CC[C@H]2C(=O)N(c3ccccc3)C(=O)[C@@H]12,0.206
6,COC(=O)[C@@]1(Cc2ccc(F)cc2)[C@H]2c3cc(C(=O)N(C)C)n(Cc4ccc(C)o4)c3C[C@H]2CN1C(=O)c1ccccc1,0.241
7,OCCCC1=CC(C2CC2)N(Cc2cccc(OC(F)(F)F)c2)CC1 (centres undefined),-1.85
8,CCOc1cc(C(O)C2C=CC3C(=O)N(c4ccccc4)C(=O)C3N2Nc2ccc(C(C)C)cc2)ccc1O (centres undefined),-1.16
9,CO[C@H]1O[C@H](CO)[C@@H](OC(=O)Nc2ccccc2)[C@@H]2OC(=O)[C@@H](Cc3ccc4ccccc4c3)C/C=C/C[C@H](Cc3ccc4ccccc4c3)C(=O)O[C@@H]12,-0.456
10,CCOC(=O)C[C@H]1[C@H](OC(=O)c2ccc(C(=O)c3ccccc3)cc2)[C@@H](NC(=O)Cc2ccc(OC)cc2)c2cc(OCCCO)ccc2N1C(=O)c1ccc2ccccc2n1,-0.337
11,C=CC[C@]1(C(=O)N2CCOCC2)N=C(c2ccc(OCCCO)cc2)O[C@H]1c1ccccc1N=[N+]=[N-],-1.01
12,NC(=O)[C@@H]1[C@H]2C(=O)O[C@H](c3ccccc3)[C@H](c3ccccc3)N2[C@H](c2ccc(O)cc2)[C@@]12C(=O)Nc1ccc(C#CC3=CCCCC3)cc12,0.761
13,COCCCNC(=O)[C@]1(Cc2ccccc2)N=C(c2ccc(OCCCO)cc2)O[C@@H]1c1ccccc1CN=[N+]=[N-],-1.29
14,CC(C)(C)OC(=O)CC[C@]1(C(N)=O)N=C(c2ccc(OCCCO)cc2)O[C@H]1c1ccccc1,0.45
15,O=C1C2C=CC(C(O)C=Cc3ccc([N+](=O)[O-])cc3)N(Nc3ccccc3F)C2C(=O)N1c1ccccc1 (centres undefined),2.18
16,C=C(CCCC)/C(=C/C[C@@H](OC(C)=O)c1ccccc1OCCO)c1cc(C(=O)OC)ccc1OC,-0.746
17,O=C1C2C=CC(C(O)c3ccc(F)cc3)N(Nc3ccc([N+](=O)[O-])cc3)C2C(=O)N1c1ccccc1 (centres undefined),0.579
18,CC(=O)NCCCC[C@@H]1NC(=O)[C@H]2C[C@@H](C(=O)O)[C@@H](c3ccc(O)cc3)N2C1=O,-1.35
19,COc1ccc([Si](C)(C)[C@H]2[C@H](CCn3cc([C@H](O)c4ccccc4)nn3)O[C@@]3(C(=O)N(C)c4ccccc43)[C@@H]2C)cc1,0.0785

# Assay: MM1S myeloma cell viability, profiling panel, resazurin fluorescence, basal, 24 h, PK04 Diversity Set (AID 1174);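 further: MM1S multiple myeloma cell line; test concentration not given here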
# Details: higher = more signal, called active from +8 up or from −8 down
row,SMILES,z-score
1,[N-]=[N+]=Nc1ccccc1[C@H]1OC(c2ccc(OCCCO)cc2)=N[C@@]1(Cc1ccccc1)C(=O)N1CCOCC1,-2.81
2,CN1C(=O)C2C=CC(C(O)c3ccccc3)N(N3CCCCC3)C2C1=O (centres undefined),-0.983
3,C=CCC(OC(C)=O)[C@@H]1[C@@H](N(Cc2ccc(-c3ccccc3)cc2)C(=O)Cc2ccc(F)cc2)c2cc(OCCCO)ccc2N1C(=O)c1ccc2ccccc2c1 (some centres undefined),0.376
4,COc1cc(CO)cc(I)c1O[C@H]1C=C(C(=O)NCCO)C[C@@H](N(C(=O)c2cc3ccccc3oc2=O)C2CCCCCC2)[C@@H]1O,1.11
5,CCCNC(=O)[C@@]1(Sc2ccc(C)cc2)CC(=O)N(Cc2ccccc2C(F)(F)F)[C@@H]1c1ccc(CO)cc1I,-2.54
6,NC(=O)[C@@H]1[C@H]2C(=O)O[C@H](c3ccccc3)[C@H](c3ccccc3)N2[C@H](c2ccc(OCCO)cc2)[C@@]12C(=O)Nc1ccc(C#CC3=CCCCC3)cc12,-7.44
7,COCCCNC(=O)[C@@]1(Cc2ccccc2)N=C(c2ccc(OCCCO)cc2)O[C@H]1c1ccccc1CN=[N+]=[N-],-0.78
8,Cc1ccc(C2C3C(=O)CC4C(=O)N(c5ccccc5)C(=O)C4C3CN2S(=O)(=O)c2ccc(C)cc2)cc1 (centres undefined),-0.936
9,O=C(NC1CC1)[C@@H]1c2ccccc2C(=O)N(Cc2cc(F)cc(C(F)(F)F)c2)[C@H]1c1ccc(CO)cc1,-0.24
10,COc1cc2c(cc1O)C(c1cccs1)N(Cc1cccc(OC(F)(F)F)c1)CC2 (centres undefined),-1.11
11,CCOC(=O)C1=CC[C@@H](c2ccccc2)N(S(=O)(=O)c2ccc(C)cc2)[C@H]1c1ccc(CC)cc1,-0.342
12,CN1CCC(CCCO)=CC1c1cccs1 (centres undefined),-0.838
13,CCCCCN1CC=CC23O[C@@H]4C=CCOC(=O)[C@@H]4[C@H]2C(=O)N(C(C)CO)[C@@H]3C1=O (some centres undefined),-0.278
14,Cc1ccc(S[C@]2(C(=O)NCC(C)C)CC(=O)N(Cc3cc(C(F)(F)F)cc(C(F)(F)F)c3)[C@@H]2c2ccc(CO)cc2)cc1,-0.656
15,CC1CC/C=C\[C@H]2OC34C=CCN(Cn5nnc6ccccc65)C(=O)[C@H]3N(CCCCCO)C(=O)[C@@H]4C2C(=O)O1 (some centres undefined),-0.88
16,COc1ccc([Si](C)(C)[C@@H]2[C@@H](CCO)O[C@]3(C(=O)N(Cc4cccc(N5CCOC5=O)c4)c4ccccc43)[C@H]2C)cc1,-3.35
17,CCCCN1CC=CC23O[C@@H]4C=CCCOC(=O)C4[C@H]2C(=O)N(CCCCCO)[C@@H]3C1=O (some centres undefined),-0.401
18,COc1ccc(CCNC(=O)[C@@]2(C)c3ccccc3C(=O)N(c3ccc(C)cn3)[C@H]2c2ccc(CO)cc2)cc1,0.978

row,SMILES,z-score
1,COC(=O)[C@@]1(Cc2ccc(OC)cc2)[C@H]2c3cc(C(=O)N4CCCC4)n(Cc4nc5ccccc5[nH]4)c3C[C@H]2CN1C(=O)c1ccccc1,-1.79
2,[N-]=[N+]=NCc1ccccc1[C@@H]1OC(c2ccc(OCCCO)cc2)=N[C@]1(CCS(=O)(=O)c1ccccc1)C(=O)N1CCOCC1,0.543
3,CCOC(=O)C1=CC[C@H]2C(=O)N(c3ccccc3)C(=O)[C@@H]12,-0.811
4,COC(=O)[C@@]1(Cc2ccc(F)cc2)[C@H]2c3cc(C(=O)N(C)C)n(Cc4ccc(C)o4)c3C[C@H]2CN1C(=O)c1ccccc1,0.003
5,OCCCC1=CC(C2CC2)N(Cc2cccc(OC(F)(F)F)c2)CC1 (centres undefined),0.171
6,CCOc1cc(C(O)C2C=CC3C(=O)N(c4ccccc4)C(=O)C3N2Nc2ccc(C(C)C)cc2)ccc1O (centres undefined),-0.988
7,CO[C@H]1O[C@H](CO)[C@@H](OC(=O)Nc2ccccc2)[C@@H]2OC(=O)[C@@H](Cc3ccc4ccccc4c3)C/C=C/C[C@H](Cc3ccc4ccccc4c3)C(=O)O[C@@H]12,-0.588
8,CCOC(=O)C[C@H]1[C@H](OC(=O)c2ccc(C(=O)c3ccccc3)cc2)[C@@H](NC(=O)Cc2ccc(OC)cc2)c2cc(OCCCO)ccc2N1C(=O)c1ccc2ccccc2n1,-0.0911
9,C=CC[C@]1(C(=O)N2CCOCC2)N=C(c2ccc(OCCCO)cc2)O[C@H]1c1ccccc1N=[N+]=[N-],-0.454
10,NC(=O)[C@@H]1[C@H]2C(=O)O[C@H](c3ccccc3)[C@H](c3ccccc3)N2[C@H](c2ccc(O)cc2)[C@@]12C(=O)Nc1ccc(C#CC3=CCCCC3)cc12,-7.46
11,COCCCNC(=O)[C@]1(Cc2ccccc2)N=C(c2ccc(OCCCO)cc2)O[C@@H]1c1ccccc1CN=[N+]=[N-],-0.491
12,CC(C)(C)OC(=O)CC[C@]1(C(N)=O)N=C(c2ccc(OCCCO)cc2)O[C@H]1c1ccccc1,-0.689
13,O=C1C2C=CC(C(O)C=Cc3ccc([N+](=O)[O-])cc3)N(Nc3ccccc3F)C2C(=O)N1c1ccccc1 (centres undefined),-0.747
14,C=C(CCCC)/C(=C/C[C@@H](OC(C)=O)c1ccccc1OCCO)c1cc(C(=O)OC)ccc1OC,-0.909
15,O=C1C2C=CC(C(O)c3ccc(F)cc3)N(Nc3ccc([N+](=O)[O-])cc3)C2C(=O)N1c1ccccc1 (centres undefined),-0.115
16,CC(=O)NCCCC[C@@H]1NC(=O)[C@H]2C[C@@H](C(=O)O)[C@@H](c3ccc(O)cc3)N2C1=O,-0.481
17,COc1ccc([Si](C)(C)[C@H]2[C@H](CCn3cc([C@H](O)c4ccccc4)nn3)O[C@@]3(C(=O)N(C)c4ccccc43)[C@@H]2C)cc1,-0.722
